Screens as filed in PubChem BioAssay.
Shown is part of a subset that was picked to be rich in hits.
Pf Dd2 growth = qHTS Primary assay for Inhibitors of Plasmodium falciparum Dd2 growth in vitro; P. falciparum Dd2 growth, SYBR Green, 72 h; Potency, µM (titrated, usually from 28.9 µM), inactives show top-dose activity, negative = inhibition, hits mostly inhibitors; 4.3% of 120,000 active; AID 1347417, 2020; active = well fitted inhibition curve with a large enough effect;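 note: plate controls were DMSO vehicle for no effect and reference drug for full effect; nearly all actives have a fitted effect of over 65% in size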
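Readout: SYBR Green fluorescence, 485 nm excitation, 535 nm emission, after ~16 h lysis at 37C. Before that, Dd2-infected red cells (2.5% hematocrit) grew 72 h with compound, 29 uM top final concentration.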
The depositor's hits bear a star; [ ] = another dose, or the depositor's remark. Potency is the fitted concentration of half-maximal effect.

How did CCCN1C(=O)Cc2cc(C(=O)NCc3ccccc3C(F)(F)F)ccc21 do in these assays?
Pf Dd2 growth: -5%

How did Cc1ccc(N(CC(=O)Nc2ccc(OC(F)(F)F)cc2)S(=O)(=O)c2c(C)noc2C)cc1 do in these assays?
Pf Dd2 growth: -16%

Results for Cc1ccc(NC(=O)c2sc3nc(-c4ccc(F)cc4)ccc3c2N)cc1F ?
Pf Dd2 growth: 0%

Results for COc1ccc(Cn2c(C3CCN(C(=O)Cc4cccc(C)c4)CC3)n[nH]c2=O)cc1 ?
Pf Dd2 growth: -4%

What do the screens show for `CCOc1ccccc1CNC(=O)c1nnn2cc(C)[nH]c(=O)c12`?
Pf Dd2 growth: 8.9µM*

How did COc1ccccc1N1CCN(C(=O)C2N(C(C)C)C(=O)C23CCCC3)CC1 (stereo not given) do in these assays?
Pf Dd2 growth: -3%

What do the screens show for `CSc1nn(CC(=O)Nc2ccccc2F)c(N)c1S(=O)(=O)c1ccccc1`?
Pf Dd2 growth: 11%

Results for COC(=O)C1=CN(CC(=O)Nc2cc(Cl)ccc2C)S(=O)(=O)N=C1C ?
Pf Dd2 growth: 76%

Results for Cc1ccc(-c2nn3c(C)nnc3c3ccccc23)cc1S(=O)(=O)NCCO ?
Pf Dd2 growth: 8%

Results for COc1ccc(S(=O)(=O)N2Cc3ccccc3CC2C(=O)Nc2cccc(C)c2)cc1OC (stereo not given) ?
Pf Dd2 growth: -13%

What do the screens show for `Cc1ccc(C(=O)NC2CCN(c3cc(-c4ccc(F)cc4)[nH]n3)C2)cc1` (stereo not given)?
Pf Dd2 growth: inactive

Results for O=C1NCc2ccccc2CC12CCN(Cc1c(Cl)cncc1Cl)C2 (stereo not given) ?
Pf Dd2 growth: -6%

What do the screens show for `OCCCn1cnc(-c2ccccc2)c1-c1ccc(-c2ccn[nH]2)o1`?
Pf Dd2 growth: -11%

What do the screens show for `COc1ccc(NC(=O)c2c(NCc3cccs3)sc3c2CCC(C)C3)c(OC)c1` (stereo not given)?
Pf Dd2 growth: 10µM*

How did CC1(C)[C@H](Cc2cc(COc3ccccc3)on2)C[C@@H]1NC1CCOCC1 do in these assays?
Pf Dd2 growth: 10µM*

How did COC(=O)CNC(=O)c1nc(-c2ccc(Cl)cc2)c2ccccn12 do in these assays?
Pf Dd2 growth: -5%[44.1 µM]

How did CC(=O)N1CCC2(CC1)CC(=O)N(c1ccccc1)c1ccccc1O2 do in these assays?
Pf Dd2 growth: -8%

How did Cc1ccsc1C(=O)N1CCC2(CC1)NC(=O)N(c1ccccc1)N2 do in these assays?
Pf Dd2 growth: 43%

Results for CN1C[C@H](O)C[C@H]1c1nnc2n1CCN(Cc1ccc(F)c(F)c1)C2 ?
Pf Dd2 growth: -2%

Results for O=C1c2[nH]nc(-c3ccccc3O)c2C(c2cccc(OCc3ccccc3)c2)N1CCO (stereo not given) ?
Pf Dd2 growth: 140%[5.79 µM]

How did Cc1ccc(N2CCN(S(=O)(=O)c3ccc(Cl)c4ccccc34)CC2)c(C)c1 do in these assays?
Pf Dd2 growth: 17%

How did Cn1ncc(CN2CCc3nc(-c4ccc(F)cc4F)[nH]c3C2)c1C1CC1 do in these assays?
Pf Dd2 growth: 11µM*

Results for O=C(CC(c1ccccc1)c1ccccc1Cl)N1CCOCC1 (stereo not given) ?
Pf Dd2 growth: -1%

How did CCOc1ccc(C(=O)Nc2ccc(S(=O)(=O)N(Cc3ccccc3)c3ccccc3)cc2)cc1 do in these assays?
Pf Dd2 growth: 10µM*

What do the screens show for `COCc1cc(C[C@@H]2CC[C@H](O)[C@@H](CNC(C)C)O2)no1`?
Pf Dd2 growth: 19%[44.1 µM]

What do the screens show for `O=C(CN1CCN(c2ncccn2)[C@@H]2CS(=O)(=O)C[C@@H]21)NCc1ccco1`?
Pf Dd2 growth: 1%

What do the screens show for `COc1ccc(CNC(=O)c2cc3c(s2)CCN(C(C)=O)C3)cc1`?
Pf Dd2 growth: inactive

How did COC1CCC12CCN(C(=O)c1cccc(C)c1)CC2 (stereo not given) do in these assays?
Pf Dd2 growth: 0%

How did COc1ccc(-c2cc(N3CCCC(NC(=O)Cc4ccc(F)cc4)C3)n[nH]2)cc1 (stereo not given) do in these assays?
Pf Dd2 growth: -24%

Results for CCOc1ccc(NC(=O)CCn2c(-c3ccc(F)cc3)cc(C(C)=O)c2C)cc1 ?
Pf Dd2 growth: inactive

How did C/C(=C\c1ccccc1)CN1CCCC12Cc1ccccc1CNC2=O (stereo not given) do in these assays?
Pf Dd2 growth: inactive

What do the screens show for `O=C(Nc1ccc2c(c1)OCCO2)C1CN(S(=O)(=O)C2CC2)CC12CCCCC2` (stereo not given)?
Pf Dd2 growth: 3.2µM*

Results for CN(CCC1CCOCC1)Cc1ccccc1OCC(O)CN1CCSCC1 (stereo not given) ?
Pf Dd2 growth: -12%

How did O=C(NC1CCCC1)c1ccc(CSc2nc3cccnc3n2Cc2ccccc2)cc1 do in these assays?
Pf Dd2 growth: 13%

How did CCCNC(=O)N[C@@H]1C[C@H](Cn2cc(CN(C)C)nn2)[C@@H](O)[C@H]1O do in these assays?
Pf Dd2 growth: 17%[44.1 µM]

What do the screens show for `COCCn1nc2n(c1=O)CCN(Cc1ccc(Br)s1)CC2`?
Pf Dd2 growth: 18%

How did Cc1cc(C)c(NC(=O)CN2C(=O)C3(SCC(=O)N3c3ccc(F)cc3)c3ccccc32)c(C)c1 (stereo not given) do in these assays?
Pf Dd2 growth: 10µM*

What do the screens show for `CCCOCc1cc(CN2CCN(c3cccc(Cl)c3)CC2)c(O)c2ncccc12`?
Pf Dd2 growth: 3.2µM*

Results for O=C(COc1ccccc1)N[C@H]1CO[C@H]2[C@@H]1OC[C@H]2OC(=O)Nc1ccccc1 ?
Pf Dd2 growth: inactive

How did FC(F)(F)Oc1ccc(-c2cnc([C@@H]3COCCN3Cc3ccncc3)[nH]2)cc1 do in these assays?
Pf Dd2 growth: inactive

How did COC(=O)c1ccc2nc(C[C@@H]3C[C@@H](C(C)C)[C@H](CNC(=O)c4cnccn4)C=C3C)[nH]c2c1 do in these assays?
Pf Dd2 growth: -5%

Results for COCC1CN(S(=O)(=O)c2ccc3c(c2)OCCO3)CC12CCNCC2 (stereo not given) ?
Pf Dd2 growth: -1%

Results for Cc1ccc(-c2nc(-c3nnn4c3COC(c3ccc(Cl)cc3)C4)no2)cc1F (stereo not given) ?
Pf Dd2 growth: inactive

Results for O=C(NCc1cccc(Cl)c1)c1ccc2nc(N3CCCCC3)sc2c1 ?
Pf Dd2 growth: inactive

Results for CC(C)(C)CN1CCN(Cc2cnc(-c3ccc(Cl)cc3)nc2)CC1CCO (stereo not given) ?
Pf Dd2 growth: -15%

How did CC(C)c1nnc(NC(=O)CC[C@H]2NC(=O)c3ccccc3NC2=O)s1 do in these assays?
Pf Dd2 growth: -21%

Results for c1cncc(CN2CCC(OC3CCN(Cc4ccncc4)CC3)CC2)c1 ?
Pf Dd2 growth: 33%

Results for COCC(=O)N1CC[C@@H](CC(=O)O)[C@@H](CCN2CCN(c3cccc(C(F)(F)F)c3)CC2)C1 ?
Pf Dd2 growth: 10%

How did Cc1cccc(CSc2nc3cc(C(=O)NC4CCCC4)ccc3c(=O)n2Cc2ccccc2)c1 do in these assays?
Pf Dd2 growth: 18%

What do the screens show for `Cc1ccc(-c2cc(N3CCC(CNC(=O)c4ccc(=O)[nH]c4)CC3)n[nH]2)cc1`?
Pf Dd2 growth: 13µM*

How did O=C(O)CCCC(=O)N1Cc2ccccc2CC2(CCCN(CC3CCCC3)C2)C1 (stereo not given) do in these assays?
Pf Dd2 growth: 10%

What do the screens show for `CC1(C)CN(Cc2nnc(-c3cccc(F)c3)o2)CC[C@]1(C)O`?
Pf Dd2 growth: -20%

Results for Cc1oc(C(O)c2cccc(O)c2)nc1C(=O)NCc1ccccc1 (stereo not given) ?
Pf Dd2 growth: inactive

How did O=C(CCC1CCN(C(=O)c2ccccc2F)CC1)NC1CC1 do in these assays?
Pf Dd2 growth: -15%

What do the screens show for `FC(F)(F)CN1C2CCC1CN(c1nccc(Nc3ccccc3Cl)n1)C2`?
Pf Dd2 growth: 8.9µM*
